A short description of assay [1]: inhibitors of TNFa-induced NFkB p65 translocation, primary screen, imaging, HUVEC, MLSMR starter and 10KST1 sets (AID 438).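 Also: compound added about 3h40 before a 20 min TNFalpha stimulation.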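 As to inhibition: signal is the nuclear over cytoplasmic p65 intensity ratio per well.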 Conditions: HUVEC TNFa-induced p65 nuclear translocation; cell count: measured here: nuclei count (cytotoxicity indicator), at 2.08 µM; inhibition: at 2 µM, stronger effect = higher value, 0% TNFa-plus-vehicle, 100% no-TNFa wells.
Assay [2] can be described thus: inhibitors of mutant huntingtin aggregation, primary screen, imaging, exon1htt(103Q)mCFP cells, high-content imaging (AID 483;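 active = visual image review flags a hit and inhibition of aggregation exceeds 20%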;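 also: compound exposure lasted 3 days before fixation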;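 as to nuclei count: percent of the per-plate median nuclei count of sample wells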). Conditions: exon1htt(103Q)mCFP cell line, aggregate imaging, at 2 µM; inhibition of aggregation: stronger effect = higher value; nuclei count: measured here: cell count, toxicity.
The nature of assay [3]: inhibitors of E-selectin induction by TNFa, primary screen, imaging, HUVEC, immunofluorescence, MLSMR starter and 10KST1 sets (AID 487;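 active = visually confirmed hit in the image check and inhibition above 20%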;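 as to inhibition: signal is fraction of cell area covered by stained E-selectin grains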;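 as to nuclei count: 100% = median nuclei count of all wells on the same plate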). Conditions: HUVEC TNFalpha-induced E-selectin immunofluorescence imaging, at 2 µM; inhibition: stronger effect = higher value; nuclei count: measured here: cell number, toxicity.
Assay [4] concerns the target Voltage-gated potassium channel subunit beta-2 (Rattus norvegicus) (UniProt P62483). The experiment in a line: KvBeta enzyme negative modulators, primary screen, biochemical, NADPH fluorescence (AID 622;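 active = fluorescence slope higher than the sample average by over 3 SD, cut at about -0.22 in these data, passing the limit was not always enough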;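 also: slope of raw intensity against log time taken from 70 to 1610 s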). Conditions: recombinant KvBeta, 4-cyanobenzaldehyde reduction, at 10 µM, stronger effect = higher value.
The target is the same in assay [5]. Description: KvBeta positive modulators, primary screen, biochemical, NADPH fluorescence (AID 623;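 active = NADPH fluorescence slope more negative than the mean of all samples by about 3 SD, 99.7% confidence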;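 also: fluorescence intensity change per second fitted from 20 to 320 s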). The settings on record: Recombinant KvBeta, NADPH fluorescence decrease slope, 10 min; at 10 µM; stronger effect = lower value.
Assay [6] has as its target Alpha-2C adrenergic receptor (Homo sapiens) (UniProt P18825). The experiment in a line: modulators of alpha2C/GIRK thallium flux, primary screen, cell-based, HEK293 alpha2C/GIRK1/2 (AID 624;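 active = fluorescence slope after compound addition differing from the mean of all screened samples at 99.7% confidence, in either direction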;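 also: slope of fluorescence ratio to pre-addition baseline per second over 15 to 24 s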). Conditions: thallium flux BTC fluorescence, at 10 µM, actives lie on both sides.
Assay [7] is described as follows: inhibitors of Sendai virus-induced IRF3 signaling, primary screen, TLR/RLR signaling modifier project, cell-based, Sendai virus stimulus, luciferase, 10K MLSCN set (AID 602276;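 active = inhibition at or above 50% at 10 µM; inactive = inhibition below 50%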;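 also: firefly luciferase from ISG56 promoter only with Renilla not read in this screen; 0% = Sendai virus plus DMSO and 100% = medium plus DMSO without virus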). Conditions: HEK293 RL24 IRF3 luciferase reporter, at 10 µM, stronger effect = higher value. In general terms: Reporter assays use an easily measured gene product as a stand-in for the process of interest.

Assay [8] in a line: inhibitors of poly I:C-induced TLR3 signaling, primary screen, cell-based, poly I:C stimulus, luciferase, 10K MLSCN set (AID 602277;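 active = inhibition of the reporter signal at or above 50%; inactive = inhibition below 50%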). Conditions: HEK293-TLR3 RL24 IRF3 luciferase reporter, at 10 µM, stronger effect = higher value.

The structures appear in SMILES notation. Activity calls are given as the source filed them.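 The calls were made as follows, unless noted: active = inhibition above 20% together with a positive visual image hit; inconclusive = visual image hit but inhibition not above 20%; inactive = no visual image hit.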

As usually defined, the inhibition is the change of the read-out against control, counted positive when it falls.

Sequence of Voltage-gated potassium channel subunit beta-2 (Rattus norvegicus) (P62483 whole entry, looked up): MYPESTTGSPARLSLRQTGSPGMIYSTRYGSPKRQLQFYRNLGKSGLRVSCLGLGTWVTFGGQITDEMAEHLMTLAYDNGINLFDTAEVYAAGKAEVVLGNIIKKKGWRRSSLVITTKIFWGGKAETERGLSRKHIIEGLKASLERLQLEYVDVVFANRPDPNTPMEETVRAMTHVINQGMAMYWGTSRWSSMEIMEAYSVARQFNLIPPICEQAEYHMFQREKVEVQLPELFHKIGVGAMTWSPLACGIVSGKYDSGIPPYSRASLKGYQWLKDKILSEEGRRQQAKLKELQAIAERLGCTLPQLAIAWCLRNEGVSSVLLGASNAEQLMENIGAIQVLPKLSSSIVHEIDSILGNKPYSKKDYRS
Sequence of Alpha-2C adrenergic receptor (Homo sapiens) (P18825 whole entry, looked up): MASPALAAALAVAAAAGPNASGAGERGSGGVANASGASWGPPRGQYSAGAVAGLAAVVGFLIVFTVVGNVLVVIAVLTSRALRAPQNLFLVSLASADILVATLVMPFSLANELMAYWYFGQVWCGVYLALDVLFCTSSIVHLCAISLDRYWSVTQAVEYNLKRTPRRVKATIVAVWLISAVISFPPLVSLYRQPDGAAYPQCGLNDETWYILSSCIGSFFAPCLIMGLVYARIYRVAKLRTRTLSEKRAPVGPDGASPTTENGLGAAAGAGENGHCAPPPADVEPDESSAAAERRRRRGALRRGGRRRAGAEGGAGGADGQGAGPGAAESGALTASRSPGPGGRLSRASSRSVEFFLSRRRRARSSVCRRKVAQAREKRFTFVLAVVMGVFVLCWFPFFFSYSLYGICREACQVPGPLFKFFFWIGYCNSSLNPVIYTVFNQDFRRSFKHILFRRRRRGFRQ

As for `CCN1CCN(CCNC(=O)c2cn(C(C)c3ccccc3F)nn2)CC1` (centres undefined), the cell count in assay [1] stood at 560. Moreover, the inhibition in assay [1] was -29.6% (inactive); in assay [3] it was -32.9% (inactive); in assay [7] it was 12% (inactive); in assay [8], 9.63% (inactive). The inhibition of aggregation in assay [2] is -18.1% (inactive). For the same compound, the nuclei count is 112% in assay [2] and 110% in assay [3]. Besides, in assay [4], the fluorescence slope was -0.61 (inactive). Moreover, the NADPH fluorescence slope in assay [5] was -1.9e-05 (inactive). For the same compound, the slope in assay [6] was 0.00807 (inactive).

`O=C(NC(=O)c1ccc(Cl)cc1)Nc1cc(N2CCCCC2)ncn1`: in assay [1], the cell count is 333. Further, the inhibition is 5.5% (inactive) in assay [1], -70% (inactive) in assay [3], 13.2% (inactive) in assay [7] and 9.71% (inactive) in assay [8]. Moreover, the inhibition of aggregation in assay [2] is 11.3% (inactive). The nuclei count amounted to 85.1% in assay [2] and 89.5% in assay [3]. Also, the fluorescence slope in assay [4] is -0.48 (inactive). Also, in assay [5], the NADPH fluorescence slope is -4.9e-05 (inactive). The slope in assay [6] was 0.00674 (inactive).

Turning to `C/C(N)=C(/C#N)C(=O)COC(=O)c1cc(S(=O)(=O)N2CCCCC2)ccc1C`, the cell count in assay [1] was 508. For the same compound, the inhibition in assay [1] is 7.7% (inactive); in assay [3], 12.6% (inactive); in assay [7], 7.49% (inactive); in assay [8], 6.72% (inactive). Moreover, the inhibition of aggregation in assay [2] is -28.1% (inactive). Also, the nuclei count in assay [2] was determined as 104%; in assay [3], 85.7%. Moreover, in assay [4], the fluorescence slope is -0.366 (inactive). Further, the NADPH fluorescence slope in assay [5] was 1.2e-05 (inactive). In addition, the slope in assay [6] is 0.00665 (inactive).

Take `COc1ccc(C(=O)COC(=O)CCn2nnc(-c3cccs3)n2)cc1`: the cell count in assay [1] was determined as 237. Moreover, the inhibition in assay [1] is 2.2% (inactive); in assay [3], 56.4% (inactive); in assay [7], -6.55% (inactive); in assay [8], -7.1% (inactive). The inhibition of aggregation in assay [2] was 20% (inactive). Moreover, the nuclei count in assay [2] is 78.6%; in assay [3], 73.7%. Further, the fluorescence slope in assay [4] is -0.426 (inactive). Further, the NADPH fluorescence slope in assay [5] was 1.6e-05 (inactive). Further, in assay [6], the slope is 0.00571 (inactive).

Regarding `CC1=NC(Nc2nc(C)c3ccccc3n2)=NC(C)(C)C1`, the cell count in assay [1] came out at 391. In addition, the inhibition in assay [1] is 1.5% (inactive); in assay [3], -13% (inactive); in assay [7], 3.86% (inactive); in assay [8], 1.48% (inactive). Besides, the inhibition of aggregation in assay [2] is -1.8% (inactive). The nuclei count is 94% in assay [2] and 111% in assay [3]. Moreover, in assay [4], the fluorescence slope was -0.462 (inactive). Further, the NADPH fluorescence slope in assay [5] was 6.6e-05 (inactive). In assay [6], the slope was 0.00711 (inactive).

Take `O=C(Nc1ccc(N2C(=O)C3C4C=CC(C4)C3C2=O)cc1)Nc1cccnc1` (centres undefined): the cell count in assay [1] was found to be 426. The inhibition in assay [1] is 0% (inactive); in assay [3], -33.4% (inactive); in assay [7] it was 7.37% (inactive); in assay [8], 3.82% (inactive). Moreover, the inhibition of aggregation in assay [2] was -7.7% (inactive). The results for the nuclei count in assay [2] and in assay [3] were 104% and 112%, respectively. In addition, in assay [4], the fluorescence slope is -0.334 (inactive). Besides, the NADPH fluorescence slope in assay [5] was -2.1e-05 (inactive). The slope in assay [6] was 0.00357 (inactive).

On to `Cc1noc(/C=C/N(C)C)c1S(=O)(=O)N1CCCC(C(=O)N2CCCCC2)C1` (centres undefined), for which the cell count in assay [1] came to 709. The inhibition in assay [1] was 9.1% (inactive); in assay [3], -79.5% (inactive); in assay [7], 7.18% (inactive); in assay [8] it was 28.7% (inactive). In assay [2], the inhibition of aggregation was -0.1% (inactive). Also, the nuclei count in assay [2] was 80.5%; in assay [3], 117%. Moreover, the fluorescence slope in assay [4] was -0.516 (inactive). Besides, the NADPH fluorescence slope in assay [5] was -3.8e-05 (inactive). In assay [6], the slope is 0.00526 (inactive).

Regarding `COc1ccccc1-n1c(SCC(=O)Nc2ccc3c(c2)OCO3)nc2c(c1=O)SCC2`, the cell count in assay [1] was found to be 324. In addition, the inhibition in assay [1] was -4.6% (inactive); in assay [3] it was -54.1% (inactive); in assay [7], -5.47% (inactive); in assay [8] it was 7.78% (inactive). Besides, in assay [2], the inhibition of aggregation is -2.1% (inactive). For the same compound, the nuclei count in assay [2] was determined as 94.7%; in assay [3], 137%. Besides, the fluorescence slope in assay [4] was -0.545 (inactive). The NADPH fluorescence slope in assay [5] is 4.8e-05 (inactive). Further, the slope in assay [6] is 0.00487 (inactive).

Take `CCCN(CCC)C(=O)C1CCN(c2cc(C)nc3c(-c4ccc(OC)c(OC)c4)c(C)nn23)CC1`: the cell count in assay [1] came to 651. For the same compound, the inhibition in assay [1] was 6.6% (inactive); in assay [3] it was -68.7% (inactive); in assay [7], 4.7% (inactive); in assay [8] it was 7.43% (inactive). The inhibition of aggregation in assay [2] is -2.4% (inactive). Moreover, the nuclei count in assay [2] was found to be 91.7%; in assay [3] it was 124%. Moreover, the fluorescence slope in assay [4] was -0.492 (inactive). Moreover, the NADPH fluorescence slope in assay [5] was -2.2e-05 (inactive). Besides, the slope in assay [6] was 0.00708 (inactive).

`O=C(CN1C(=O)CSC1=O)Nc1ccc(N2CCOCC2)cc1`: the cell count in assay [1] amounted to 700. Also, the inhibition in assay [1] is -1% (inactive); in assay [3] it was -27.8% (inactive); in assay [7], -8.99% (inactive); in assay [8] it was -8.78% (inactive). For the same compound, the inhibition of aggregation in assay [2] was 15.2% (inactive). For the same compound, the nuclei count in assay [2] came out at 110%; in assay [3], 113%. Further, the fluorescence slope in assay [4] was -0.544 (inactive). In addition, the NADPH fluorescence slope in assay [5] is -2.2e-05 (inactive). For the same compound, the slope in assay [6] was 0.00569 (inactive).

With `CCC(=O)Nc1cc(C)c(NC(=O)C23CC4CC(CC(C4)C2)C3)cn1`, the cell count in assay [1] came to 391. In addition, the inhibition is 5.2% (inactive) in assay [1], -11.3% (inactive) in assay [3], 1.14% (inactive) in assay [7] and 18.1% (inactive) in assay [8]. Also, in assay [2], the inhibition of aggregation was 1% (inactive). The nuclei count in assay [2] stood at 98.8%; in assay [3], 102%. Besides, the fluorescence slope in assay [4] was -0.479 (inactive). For the same compound, the NADPH fluorescence slope in assay [5] is -3.3e-05 (inactive). In assay [6], the slope was 0.00598 (inactive).

Regarding `COCCN(CC(=O)Nc1ccccc1C)S(=O)(=O)c1ccc(S(=O)(=O)N2CCCC2)cc1`, the cell count in assay [1] worked out at 404. In addition, the inhibition was -9.5% (inactive) in assay [1], -18.2% (inactive) in assay [3], 7.63% (inactive) in assay [7] and 13.5% (inactive) in assay [8]. In addition, the inhibition of aggregation in assay [2] was -6.7% (inactive). Moreover, the figures for the nuclei count in assay [2] and in assay [3] were 103% and 69.8%, respectively. For the same compound, in assay [4], the fluorescence slope was -0.416 (inactive). For the same compound, in assay [5], the NADPH fluorescence slope was -7.2e-05 (inactive). Further, the slope in assay [6] is 0.0043 (inactive).

Consider `O=C(CSc1nnc(C2COc3ccccc3O2)o1)N1CCCc2ccccc21` (centres undefined), for which the cell count in assay [1] turned out to be 438. In addition, the inhibition in assay [1] is -1.8% (inactive); in assay [3] it was -80.9% (inactive); in assay [7] it was 12.5% (inactive); in assay [8], 34.9% (inactive). The inhibition of aggregation in assay [2] is 0.8% (inactive). Also, the results for the nuclei count in assay [2] and in assay [3] were 87.9% and 136%, respectively. For the same compound, in assay [4], the fluorescence slope was -0.298 (inactive). Further, the NADPH fluorescence slope in assay [5] was -4e-06 (inactive). Moreover, the slope in assay [6] was 0.00363 (inactive).

Take `Cc1cc(C)c(C#N)c(SCC(=O)Nc2ccc(S(=O)(=O)Nc3onc(C)c3C)cc2)n1`: the cell count in assay [1] was found to be 607. In addition, the inhibition in assay [1] was 2.9% (inactive); in assay [3], -59.1% (inactive); in assay [7] it was 9.61% (inactive); in assay [8], 24.3% (inactive). Moreover, in assay [2], the inhibition of aggregation was 3.9% (inactive). For the same compound, the values for the nuclei count in assay [2] and in assay [3] were 103% and 122%, respectively. Moreover, the fluorescence slope in assay [4] is -0.448 (inactive). The NADPH fluorescence slope in assay [5] is 1.9e-05 (inactive). The slope in assay [6] was 0.00553 (inactive).

The record behind these values is PubChem BioAssay.
